IDE exosite FP: displaces the probe from the exo-site of human IDE. P14735. purified IDE, FL-6b probe fluorescence polarization; stronger effect = lower value. z-score at 20 µM. 17,000 tested, 6.3% active. AID 1259349;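 active = z-score of -3 or lower, meaning strong loss of probe binding signal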;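 also: His-tagged human IDE residues 42-1019 made in E. coli with 30 nM FL-6b probe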
Target sequence (P14735 42-1019 limits assumed): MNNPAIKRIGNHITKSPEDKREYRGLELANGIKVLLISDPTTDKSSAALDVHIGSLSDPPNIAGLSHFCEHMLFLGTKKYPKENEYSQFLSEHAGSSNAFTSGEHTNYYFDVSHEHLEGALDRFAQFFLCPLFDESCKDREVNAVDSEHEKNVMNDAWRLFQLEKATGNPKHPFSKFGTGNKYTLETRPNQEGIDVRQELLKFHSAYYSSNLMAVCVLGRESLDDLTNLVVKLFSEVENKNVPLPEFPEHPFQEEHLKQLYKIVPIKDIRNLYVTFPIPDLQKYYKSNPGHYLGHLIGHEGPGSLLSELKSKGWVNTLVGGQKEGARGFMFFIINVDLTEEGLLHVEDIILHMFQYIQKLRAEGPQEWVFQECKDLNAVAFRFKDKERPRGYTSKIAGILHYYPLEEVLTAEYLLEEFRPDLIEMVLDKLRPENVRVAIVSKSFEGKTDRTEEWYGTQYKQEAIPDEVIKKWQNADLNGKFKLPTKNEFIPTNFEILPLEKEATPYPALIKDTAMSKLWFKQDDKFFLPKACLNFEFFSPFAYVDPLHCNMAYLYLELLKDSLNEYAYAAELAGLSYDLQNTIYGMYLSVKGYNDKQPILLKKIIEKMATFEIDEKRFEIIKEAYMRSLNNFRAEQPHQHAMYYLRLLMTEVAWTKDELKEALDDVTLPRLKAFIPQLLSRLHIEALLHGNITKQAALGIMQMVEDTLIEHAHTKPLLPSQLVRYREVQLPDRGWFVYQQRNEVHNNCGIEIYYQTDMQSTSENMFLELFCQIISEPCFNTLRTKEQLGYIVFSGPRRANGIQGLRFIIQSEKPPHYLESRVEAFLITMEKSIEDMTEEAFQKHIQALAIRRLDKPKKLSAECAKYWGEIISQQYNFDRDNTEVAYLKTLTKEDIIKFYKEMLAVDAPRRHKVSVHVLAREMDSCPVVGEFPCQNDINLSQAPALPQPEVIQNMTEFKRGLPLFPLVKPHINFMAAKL
An asterisk follows results filed as active. Shown is part of a subset that was picked to be rich in hits.

SMILES | IDE exosite FP
CCS(=O)(=O)Nc1ccc2c(c1)C(=O)N(C)[C@H]1CC[C@@H](CC(=O)NCc3ccc(OC)cc3)O[C@@H]1CO2 | -4.24*
N#C[C@H]1[C@@H](c2ccc(C#Cc3ccccc3F)cc2)[C@@H](CO)N1C(=O)C1CC1 | -3.36*
C[C@@H]1CN([C@H](C)CO)C(=O)c2cc(-c3ccc(C#N)cc3)cnc2O[C@H]1CN(C)Cc1cccnc1 | -0.397
O=C(CN1CCOCC1)N1CC(=O)N2[C@H](CO)[C@H](c3ccc(/C=C/c4ccccc4)cc3)[C@@H]2C1 | -8.67*
Cc1ccc(NC(=O)Nc2ccc3c(c2)C(=O)N(C)[C@H]2CC[C@H](CC(=O)NCC(F)(F)F)O[C@@H]2CO3)cc1 | -1.98
COCC#Cc1ccc([C@H]2[C@H](CO)N3C(=O)CN(C(=O)C4CC4)C[C@@H]23)cc1 | 0.526
COCC(=O)N1CC(=O)N2[C@H](C1)[C@@H](c1ccc(-c3ccccc3F)cc1)[C@@H]2CO | -2.63
CN(C)C(=O)c1ccc(-c2ccccc2[C@H]2[C@@H](C#N)N(C(=O)C3CC3)[C@@H]2CO)cc1 | -1.96
C[C@H]1CN([C@@H](C)CO)C(=O)c2ccccc2-c2ccccc2CO[C@@H]1CN(C)C(=O)Nc1ccnc(N2CCOCC2)c1 | -0.978
OC[C@H]1[C@@H](c2ccc(-c3cccnc3)cc2)[C@@H]2CN(CC3CC3)CCCCN12 | -1.25
C[C@@H]1CCCCO[C@@H](CN(C)C(=O)CCC(F)(F)F)[C@@H](C)CN([C@H](C)CO)C(=O)c2cc(NC(=O)C3CCCCC3)ccc2O1 | 0.114
O=C(Nc1ccc(F)cc1)N1CC(=O)N2[C@H](CO)[C@@H](c3ccc(-c4cccc(F)c4)cc3)[C@@H]2C1 | -2.2
Cc1ccc(-c2ccc([C@@H]3[C@H](CO)N4C(=O)CN(C(=O)NC(C)C)C[C@@H]34)cc2)cc1 | -1.41
CO[C@H](CN(C)S(=O)(=O)c1ccc(C)cc1)[C@@H](C)CN([C@H](C)CO)S(=O)(=O)c1cccc(Cl)c1 | 1.8
CCC(=O)N1[C@H](CO)[C@H](c2ccc(C3=CCCCC3)cc2)[C@H]1CNCC1CCC1 | 2
O=C(C1CCCC1)N1CC(=O)N2[C@H](CO)[C@@H](c3ccc(-c4ccccc4F)cc3)[C@H]2C1 | 2.79
O=C(C[C@H]1CC[C@H]2NC[C@@H](O)COC[C@@H]2O1)NCCN1CCCCC1 | 0.856
N#C[C@@H]1[C@H](c2ccc(C3=CCCCC3)cc2)[C@@H](CO)N1C(=O)Cc1ccncc1 | 7.6
COc1ccccc1-c1ccc([C@H]2[C@H](CO)N[C@@H]2C#N)cc1 | -4.23*
CCCC#Cc1ccc([C@@H]2[C@@H](CO)N3C(=O)CN(C(=O)NCCC)C[C@@H]23)cc1 | 1.75
O=C(c1cnccn1)N1CC(=O)N2[C@H](CO)[C@H](c3ccc(C#CCC4CCCC4)cc3)[C@@H]2C1 | 4.29
CCS(=O)(=O)N1CC(=O)N2[C@@H](CO)[C@H](c3ccc(-c4ccccc4F)cc3)[C@@H]2C1 | 2.24
COc1ccc(-c2ccc([C@@H]3[C@H](CO)N4C(=O)CN(C(=O)NC(C)C)C[C@@H]34)cc2)cc1 | -0.3
C[C@H]1CN([C@@H](C)CO)C(=O)c2ccccc2-c2ccccc2CO[C@H]1CN(C)C(=O)Nc1cccc(Cl)c1Cl | -0.0373
Cc1ccccc1-c1ccccc1[C@H]1[C@@H](CO)N(C(=O)c2cccc(F)c2)[C@H]1C#N | 1.41
SMILES | IDE exosite FP
CCCC#Cc1ccc([C@@H]2[C@@H](CO)N3C(=O)CN(C(=O)Cc4cccnc4)C[C@H]23)cc1 | 2.29
COc1cccc(C#Cc2ccc([C@@H]3[C@@H](C#N)N(C(=O)C4CC4)[C@H]3CO)cc2)c1 | 2.36
COc1ccc(S(=O)(=O)Nc2ccc3c(c2)CC(=O)N([C@@H](C)CO)C[C@H](C)[C@@H](CN(C)C(=O)Nc2c(C)noc2C)O3)cc1 | 1.53
CN1C(=O)c2cc(NS(C)(=O)=O)ccc2OC[C@@H]2O[C@H](CC(=O)NCc3ccccc3)CC[C@@H]21 | -2.49
CC(C)CC#Cc1ccc([C@H]2[C@@H](CO)N3C(=O)CN(C(=O)NC4CCCCC4)C[C@@H]23)cc1 | -0.596
N#C[C@H]1N[C@H](CO)[C@@H]1c1ccc(-c2ccccc2F)cc1 | -4.36*
COc1ccc2c3c(n(C)c2c1)[C@H](CO)N(S(C)(=O)=O)CC31CCN(Cc2nccs2)CC1 | -0.371
CCc1cnc(N2[C@@H](C#N)[C@@H](c3ccc(C#Cc4ccccc4F)cc3)[C@@H]2CO)s1 | -2.13
O=C(C1CCC1)N1CC(=O)N2[C@@H](CO)[C@@H](c3ccc(-c4cccnc4)cc3)[C@@H]2C1 | -0.575
CCS(=O)(=O)N1CCCCN2[C@H](CO)[C@@H](c3ccc(-c4cccc(C#N)c4)cc3)[C@@H]2C1 | 3.42
O=C(NC[C@H]1N[C@@H](CO)[C@H]1c1ccc(-c2ccccc2F)cc1)c1ccccn1 | -2.49
COc1ccc2c3c(n(C)c2c1)[C@H](CO)N(C(=O)Nc1ccc(F)cc1)CC31CCN(C(=O)Nc2ccc(F)cc2F)CC1 | 0.716
CCS(=O)(=O)Nc1ccc2c(c1)C(=O)N(C)[C@@H]1CC[C@H](CC(=O)NC3CCCCC3)O[C@H]1CO2 | -0.947
COCC(=O)NC[C@@H]1N[C@@H](CO)[C@H]1c1ccc(C2=CCCCC2)cc1 | 1.89
C[C@@H]1CN([C@@H](C)CO)C(=O)Cc2cc(NC(=O)Nc3ccc(F)cc3)ccc2O[C@H]1CN(C)S(C)(=O)=O | 1.53
Fc1cccc(-c2ccc(C3[C@@H]4CN(Cc5cccnc5)C[C@H]3N4)cc2)c1 (stereo not given in full) | 1.37
CC(C)NC(=O)N1CC(=O)N2[C@@H](CO)[C@H](c3ccc(/C=C/c4ccccc4)cc3)[C@@H]2C1 | -3.36*
C[C@@H]1CN([C@H](C)CO)C(=O)c2cc(NS(=O)(=O)c3cn(C)cn3)ccc2O[C@@H]1CN(C)S(=O)(=O)c1ccc(F)cc1 | 0.72
CCS(=O)(=O)N1CC(=O)N2[C@H](CO)[C@@H](c3ccc(C#Cc4ccc(F)cc4)cc3)[C@H]2C1 | 0.789
COc1ccc(-c2ccc([C@H]3[C@@H](CO)N4C(=O)CN(C(=O)C5CC5)C[C@@H]34)cc2)cc1 | -0.0953
CN(C)C(=O)c1cccc(-c2ccc([C@H]3[C@@H](C#N)N(C(=O)C4CCC4)[C@H]3CO)cc2)c1 | 3.86
O=C(C1CCC1)N1CC(=O)N2[C@@H](CO)[C@@H](c3ccc(-c4ccccc4F)cc3)[C@@H]2C1 | -5.57*
COc1ccc(C(=O)Nc2ccc3c(c2)C(=O)N(C)[C@H]2CC[C@H](CC(=O)NCC4CC4)O[C@H]2CO3)cc1 | -3.58*
Cc1cccc(-c2ccc([C@@H]3[C@@H](CO)N4C(=O)CN(C(=O)NC5CCCCC5)C[C@H]34)cc2)c1 | -11.5*
Cc1cccc(-c2ccc([C@@H]3[C@@H](CO)N4CCCCN(CCC(F)(F)F)C[C@H]34)cc2)c1 | -2.9
O=C(CN1CCOCC1)N1CC(=O)N2[C@@H](CO)[C@H](c3ccc(-c4ccccc4)cc3)[C@@H]2C1 | 1.49
CC(=O)N1[C@H](CO)[C@@H](c2ccccc2)C12CN(Cc1ccc(Cl)cc1)C2 | 0.0237
N#Cc1cccc(-c2ccc(C3[C@@H]4CN(C(=O)C5CCOCC5)C[C@H]3N4)cc2)c1 (stereo not given in full) | 1
CN(C)C(=O)c1ccc(-c2ccc(C3[C@@H]4CN(Cc5cccnc5)C[C@H]3N4)cc2)cc1 (stereo not given in full) | 1.16
